Measurements taken from PubChem BioAssay AID1159580 (chemical genetic matrix, 2015).
Screen size: about 5,500 compounds; about 2,000 (36%) were called active. About 18% were inconclusive and are not listed. No stated cut-off is given here; in the data, active means normalized growth mostly below about 0.91 (no sharp cut-off); inconclusive means no clear call, values can overlap the other calls; inactive means mostly above about 0.92. Some of the results follow.

Experiment: chemical genetic growth profiling, strain panel (AID 1159580);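 further: tested at 20 µM; growth read once vehicle control cultures reached saturation at 30 °C; 1 = growth at the plate median or of vehicle wells; lower values mean less growth of the strain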
Settings: S. cerevisiae deletion strains, growth OD

Measured: normalized growth

CC12CC[C@@H](O)CC1=CC[C@@H]1C2CCC2(C)C(=O)CC[C@@H]12 (stereo partly specified)
active: locus YHR030C, strain SLT2, hits give low values 0.787
inactive: locus YAR019C, strain CDC15, hits give low values 1.01 | locus YBL105C, strain PKC1, hits give low values 1.01 | locus YBR135W, strain CKS1, hits give low values 1.02 | locus YBR136W, strain MEC1, hits give low values 1.01 | locus YBR160W, strain CDC28, hits give low values 1.02 | locus YDL017W, strain CDC7, hits give low values 1.02 | locus YDL028C, strain MPS1, hits give low values 1.02 | locus YDL101C, strain DUN1, hits give low values 1 | locus YDL108W, strain KIN28, hits give low values 1.01 | locus YDL132W, strain cdc53, hits give low values 1.02 | locus YDL214C, strain PRR2, hits give low values 0.915 | locus YDR052C, strain DBF4, hits give low values 1.01 | locus YDR054C, strain cdc34, hits give low values 1.01 | locus YDR226W, strain ADK1, hits give low values 1.01 | locus YDR477W, strain SNF1, hits give low values 0.909 | locus YER123W, strain YCK3, hits give low values 0.822 | locus YER133W, strain GLC7, hits give low values 0.915 | locus YFL009W, strain cdc4, hits give low values 1.02 | locus YFL029C, strain CAK1, hits give low values 1.01 | locus YFR003C, strain YPI1, hits give low values 1.01 | locus YFR019W, strain FAB1, hits give low values 0.801 | locus YFR028C, strain CDC14, hits give low values 1.01 | locus YGR040W, strain KSS1, hits give low values 0.889 | locus YGR052W, strain FMP48, hits give low values 0.924 | locus YGR092W, strain DBF2, hits give low values 0.695 | locus YHR079C, strain IRE1, hits give low values 0.96 | locus YHR082C, strain KSP1, hits give low values 0.95 | locus YHR205W, strain SCH9, hits give low values 0.852 | locus YIL147C, strain SLN1, hits give low values 1.01 | locus YJL095W, strain BCK1, hits give low values 0.815 | locus YJL128C, strain PBS2, hits give low values 0.973 | locus YJL157C, strain FAR1, hits give low values 0.893 | locus YJR016C, strain ILV3, hits give low values 1.02 | locus YJR066W, strain TOR1 (second series), hits give low values 0.848 | locus YJR066W, strain TOR1, hits give low values 0.901 | locus YKL048C, strain ELM1, hits give low values 0.957 | locus YKL067W, strain YNK1, hits give low values 0.924 | locus YKL101W, strain HSL1, hits give low values 0.913 | locus YKL193C, strain SDS22, hits give low values 1.01 | locus YKL203C, strain TOR2, hits give low values 0.92 | locus YLR113W, strain HOG1, hits give low values 0.996 | locus YLR133W, strain CKI1, hits give low values 0.904 | locus YLR403W, strain SFP1, hits give low values 0.801 | locus YML070W, strain DAK1, hits give low values 0.903 | locus YMR001C, strain CDC5, hits give low values 1 | locus YMR205C, strain PFK2 (second series), hits give low values 0.916 | locus YMR277W, strain FCP1, hits give low values 1.01 | locus YNL006W, strain LST8, hits give low values 1.02 | locus YNL020C, strain ARK1, hits give low values 0.908 | locus YNL161W, strain CBK1, hits give low values 1.02 | locus YNL183C, strain NPR1, hits give low values 0.95 | locus YNL207W, strain RIO2, hits give low values 1.01 | locus YNL222W, strain SSU72, hits give low values 1.02 | locus YNL307C, strain MCK1 (second series), hits give low values 0.787 | locus YOL078W, strain AVO1, hits give low values 1 | locus YOL136C, strain PFK27, hits give low values 0.838 | locus YOR061W, strain CKA2, hits give low values 0.861 | locus YOR119C, strain RIO1, hits give low values 0.938 | locus YOR231W, strain MKK1, hits give low values 0.912 | locus YOR329C, strain SCD5, hits give low values 1.02 | locus YPL031C, strain PHO85, hits give low values 0.899 | locus YPL153C, strain RAD53, hits give low values 0.921 | locus YPL204W, strain HRR25, hits give low values 0.853 | locus YPL209C, strain IPL1, hits give low values 1.02 | locus YPL256C, strain CLN2, hits give low values 1.07 | locus YPR025C, strain CCL1, hits give low values 1.02 | locus YPR106W, strain ISR1, hits give low values 0.998 | locus YPR111W, strain DBF20, hits give low values 1 | strain NNK1, hits give low values 1 | strain TSCII, hits give low values 1.01
